Assay outcomes as filed in PubChem.
Compounds with a hit are over-represented: about 19% of the library has one in this group of screens.
DT40 TDP1 CPT = growth inhibition of DT40 Tdp1-/-;hTDP1 cells with camptothecin (screen for TDP1 inhibitors) | chicken DT40 Tdp1-/-;hTDP1 cells + 20 nM CPT, ATP luminescence, 48 h | Potency, µM (series often up to 46.2 µM), hits mostly inhibitors | 12% of 420,000 active; also: nearly all actives have a fitted effect of over 55% in size
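Chicken DT40 Tdp1-/- cells complemented with human TDP1, 400 cells/well, exposed to compounds plus 20 nM camptothecin for at least 48 h at 37 C; viability read as ATP content by CellTiter-Glo luminescence.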
KB-3-1 tox = kills parental KB-3-1 adenocarcinoma cells; Potency, µM (series often up to 46.1 µM), hits mostly cytotoxic; 1.4% of 400,000 active; AID 1347075; KB-3-1 viability, CellTiter-Glo ATP luminescence, 72 h; also: nearly all actives have a fitted effect of over 60% in size
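Cells are dispensed, compounds pinned in, plates held at 37 °C for 72 h, then CellTiter-Glo is added and luminescence read after 10 minutes. Cell line: parental KB-3-1 in phenol-red-free DMEM, 10% FBS.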
KB-V1 cytotox = KB-V1 MDR subline cytotoxicity; KB-V1 MDR cells viability, CellTiter-Glo, 72 h; Potency, µM (doses to about 46.1 µM), most hits filed as cytotoxic; 3.4% of 400,000 active; also: nearly all actives have a fitted effect of over 60% in size
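qHTS viability screen in drug-selected KB-V1 MDR cells: 72 h compound treatment at 37 degrees C, ATP luminescence end point.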
DT40 TDP1 no CPT = qHTS for Inhibitors of human tyrosyl-DNA phosphodiesterase 1 (TDP1): qHTS in cells in absence of CPT; 15% of 420,000 active; DT40 Tdp1-/- hTDP1 cells, no CPT, ATP luminescence, 48 h; Potency, µM (series often up to 46.2 µM), usual class: inhibitors; also: nearly all actives have a fitted effect of over 55% in size
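Compound effects on proliferation are scored in DT40 Tdp1-/-;hTDP1 cells in the absence of CPT. ATP levels (CellTiter-Glo luminescence) are recorded after a ≥48 hr, 37 °C incubation.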
HT1080 IDH1KD tx = HT-1080 IDH1 knockdown cell toxicity (counter line); HT-1080 IDH1 knockdown viability, ATP luminescence, 48 h; Potency, µM (doses to about 46.1 µM), hits mostly cytotoxic; 2% of 360,000 active
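Knockdown cells (IDH1KD HT-1080) received compounds 2 h after plating at 750 cells/well and were kept 48 h at 37 °C in 5% FBS RPMI. A CellTiter-Glo luminescence read gave % activity for curve fitting.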
HT1080-NT tox = kills 2HG-producing HT-1080-NT fibrosarcoma cells | HT-1080-NT fibrosarcoma viability, CellTiter-Glo ATP luminescence, 48 h | 1.6% of 360,000 active | Potency, µM (series often up to 46.1 µM), most hits filed as cytotoxic;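 also: NT is the 2HG producing partner of a matched IDH1 knockdown line; nearly all actives have a fitted effect of over 55% in size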
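A 48-hour cytotoxicity screen used HT-1080-NT cells plated 2 hours before compound delivery. ATP-based CellTiter-Glo luminescence measured viability, normalized to DMSO and no-cell controls.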
A number is an active result; - = inactive; ? = inconclusive; . = not tested or not shown; [ ] = remark or other dose. Calls follow the shape of the dose curve; as a rule, active = well fitted curve in the direction sought with a large enough effect; inconclusive = small, poorly fitted or top-dose-only effect, or another doubt; inactive = no such curve, though single readings can be large; an effect the other way counts as inactive or inconclusive.

SMILES	DT40 TDP1 CPT	KB-3-1 tox	KB-V1 cytotox	DT40 TDP1 no CPT	HT1080 IDH1KD tx	HT1080-NT tox
Cc1ccc(-c2nc3c(c(SCC(=O)Nc4cccc(C(=O)O)c4)n2)Cc2cccc(C)c2O3)cc1	-	?	?	?	.	.
CC(C)(C)CC(=O)Nc1cc(S(=O)(=O)N2CCCCCC2)ccc1Cl	?	-	18µM	?	-	-
NC(=O)c1c(NC(=O)c2c(F)cccc2F)sc2c1CCN(Cc1ccccc1)C2	?	?	-	16.4µM	-	-
CCc1cc(-c2nnn(CCC3COCCO3)c2CC)ccc1-c1cn(CCc2c[nH]c3ccccc23)nn1 (configuration not stated)	16µM	-	-	12µM	?	-
COC(=O)C1CCCCN1Cc1ccc2c(c1)CN(C(=O)c1ccc(F)cc1)CCO2 (configuration not stated)	-[9.04 µM]	.	.	-	.	.
O=C(c1cc(Sc2cccc(Cl)c2)nc2ccccc12)N1CCN(c2ccccn2)CC1	15µM	-	-	?	-	-
CCCOc1ccc(C2=NC(c3ccncc3)=Nc3ccc(C)cc3N2)cc1	?	-	-	?	.	.
COc1ccc(N2CCN(C(=O)c3ccc(NS(=O)(=O)c4ccc(F)cc4)cc3)CC2)cc1	?	-	-	?	-	-
CCN1C=C(Cc2ccc(OC)cc2)C2=C(C1)C(c1ccc(OC)cc1)C(C#N)=C(N)O2 (configuration not stated)	?	?	-	16.4µM	?	-
Cc1ccccc1C(=O)N1CCC(C(=O)N2CCN(c3ncccn3)CC2)CC1	-	-	-	-	-	-
COc1ccc(-n2c(=O)c(C)nc3cnc(N(C)C)nc32)cc1	-	.	.	-	.	.
CCOC(=O)c1c(C)[nH]c(C)c1C(=O)CSc1nnnn1-c1ccccc1	-	-	?	?	-	-
Oc1ccccc1/C=N/NC(=S)NC1CC2CC1C1C=CCC21 (configuration not stated)	3.66µM	?	20.6µM	4.11µM	8.2µM	?
COc1ccc(CCNC(=O)c2ccc3c(Cl)c4c(nc3c2)CCCC4)cc1OC	15µM	-	-	4.1µM	.	.
CC(=O)Nc1cccc(NCC(=O)Nc2cc(S(=O)(=O)N3CCCCC3)ccc2Cl)c1	?	-	-	?	-	-
CCCCn1nc(C(=O)N(CC)CC(=O)Nc2c(F)cccc2F)c2ccccc2c1=O	?	-	-	?	-	-
Cc1ccc(CNC(=O)CCCn2c(=O)c3ccccc3n(CC(=O)C(C)(C)C)c2=O)cc1	?	-	-	?	.	.
Cc1cccc(/C=N/NC(=O)c2cccc(Cl)c2)n1	?	-	-	16µM	-	-
COc1cc2c(cc1OC)C(=O)N1[C@H]3c4cc(C)ccc4OC[C@@H]3[C@H](c3ccccc3)[C@]1(C)C(=O)N2	18.4µM	?	?	20.6µM	16.4µM	?
Cc1ccc(CSc2nc3ccsc3c(=O)n2Cc2ccccn2)cc1	?	-	?	16µM	-	-
CC(C)(C)N1C(=O)c2ccccc2NC(=O)C1C(=O)NCCc1ccccc1F (configuration not stated)	?	-	-	?	-	-
COc1cc(/C=C2\SC(c3ccc(C)cc3)=NC2=O)cc(OC)c1O	-	-	-	?	-	-
Cc1ccc(O)c(/C=N/NC(=O)Cc2ccc(Cl)cc2)c1	?	-	-	?	13µM	?
Cc1cnc(-n2ncc(C(=O)NCc3ccccn3)c2C2CC2)nc1-c1cccs1	-[9.04 µM]	.	.	-	.	.
O=c1cc(N2CCN(c3ccccc3)CC2)[nH]c(=O)n1-c1ccccc1	-	-	-	-	-	-
SMILES	DT40 TDP1 CPT	KB-3-1 tox	KB-V1 cytotox	DT40 TDP1 no CPT	HT1080 IDH1KD tx	HT1080-NT tox
Cc1cccc(C)c1OCC(=O)Nc1nnc(C2CCCO2)s1 (configuration not stated)	-	-	18µM	?	-	-
Cc1cccc(C(=O)Nc2nnc(S(=O)(=O)N(C)Cc3ccccc3)s2)c1	?	-	-	?	.	.
CCc1ccc(NC(=O)C2CCCN2c2nn3c(=O)cc(C)nc3s2)cc1 (configuration not stated)	-	-	-	?	-	-
CC1(Cc2ccccc2OC(F)(F)F)C(=O)Nc2ccc(S(=O)(=O)NC3CCCCC3)cc21 (configuration not stated)	?	-	-	?	?	?
Cc1ccc(C(=O)CC2(O)C(=O)N(Cc3ccccc3)c3ccccc32)c(C)c1 (configuration not stated)	23µM	-	-	?	.	.
CC(C)CC1CCCCC1OC(=O)C[N+]1(C)CCCCC1 (configuration not stated)	?	-	-	10.3µM	-	-
CCOC(=O)[C@]12CCCC=C1N(CCC1=CCCCC1)C(=O)[C@H](CC(=O)NCc1cccc3ccccc13)C2	?	?	?	16µM	-	-
CC(C)(C)c1ccc(OCc2nnc(-c3ccccc3)o2)cc1	-	-	-	-	.	.
O=C(Nc1ccc(S(=O)(=O)N(Cc2ccccc2)c2ccccc2)cc1)c1ccc(F)cc1	23µM	?	?	6.5µM	.	.
COc1ccc(C(NC(C)=O)c2cc(Cl)c3cccnc3c2O)cc1 (configuration not stated)	8.2µM	?	-	8.2µM	12µM	?
